PubChem BioAssay AID624331 (National Center for Advancing Translational Sciences (NCATS), 2012)
Inconclusive results are not listed. A call without a number means that no potency is given here. Active and inactive are the calls of the source. Calls come from the whole dose curve; as a rule, active = well fitted activation curve with a large enough effect; inconclusive = small, poorly fitted or top-dose-only effect; inactive = no such curve, though single readings can be large or run the other way.

Assay: qHTS assay for re-activators of p53 using a Luc reporter: Hit Validation with no p53 Expressed
Conditions: p53-null cells, luciferase reporter counter-screen; series mostly up to 46.1 µM
How it was run: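 Counter-screen of primary hits in a cell line not transfected with p53, in Opti-MEM with 10% FBS; compounds at several concentrations (10 mM stock, 1:5; top 46.1 µM in well), 24 h at 37 deg C, 5% CO2. Luminescence read after 10 min with Amplite reagent.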
Potency is the fitted concentration of half-maximal effect.

SMILES | Potency
CCCCNC(=S)N(Cc1c(C)noc1C)c1ccccc1 | inactive
C=CCNc1nc(-c2cc3ccccc3o2)cs1 | inactive
Cc1cc(C(=O)Cn2nnc3ccccc3c2=O)c(C)n1Cc1cccs1 | inactive
O=C(Nc1ccccc1N1CCCCC1)c1ccc([N+](=O)[O-])o1 | inactive
CCOc1ccc(N2C(=O)c3ccccc3NC2(C)CC)cc1 (stereo not given) | inactive
CC(=O)NC(=S)Nc1ccc(NC(=O)c2cccs2)cc1 | inactive
O=C(NC(=S)NC1CCCCC1)c1ccccc1[N+](=O)[O-] | inactive
Cc1ccc(C)c(OCC(O)CN2C(C)CCCC2C)c1 (stereo not given) | inactive
Cc1ccc2c(c1)C(N1CCCC1=O)CC(c1ccco1)N2 (stereo not given) | inactive
CC(C)(C)c1nnc(N/N=C/c2cc(Br)ccc2O)n(N)c1=O | inactive
N=C1C(c2nc3ccccc3s2)=C(O)CN1Cc1ccccc1 | inactive
CCCCNc1ncnc2c1cnn2-c1ccccc1 | inactive
O=C(N/N=C/c1cn(-c2ccccc2)nc1-c1cc2ccccc2o1)c1ccccc1Br | inactive
Cc1ccc2oc(C(=O)Nc3cc(C)on3)c(C)c2c1 | 9.2 µM (active)
CC12CN(C(=O)c3cccc([N+](=O)[O-])c3)C3(C#N)CC1CCC23C (stereo not given) | inactive
O=C(N/N=C\c1cccc(Cl)c1)c1n[nH]c2c1CCCC2 | inactive
Cc1c(C(=O)N2CCc3ccccc32)oc2c1C(=O)CC(C)(C)C2 | inactive
Cc1ccccc1Cn1nnc(-c2cccc(C(=O)O)c2)n1 | inactive
COCCN(Cc1cn[nH]c1-c1ccc2cc(OC)ccc2c1)C(C)C | inactive
Cc1ccc(C)n1-c1cccc(NC(=O)c2ccccc2)c1 | inactive

SMILES | Potency
Cc1cc(C)cc(NC(=O)c2sc3nc(C)cc(C)c3c2N)c1 | inactive
C/C(=N\OCC(=O)NC12CC3CC(CC(C3)C1)C2)c1cc2ccccc2o1 | inactive
C=CCn1c(C)cc(C(=O)COC(=O)c2ccc(N)c([N+](=O)[O-])c2)c1C | inactive
NNC(=O)c1cccc(O)c1 | inactive
COc1ccc(N=C(N)SCc2ccccn2)cc1 | inactive
Cc1ccc(CCc2nnc(SCC(=O)Nc3cccc(Cl)c3)n2-c2ccccc2)o1 | inactive
O=C(NCCOc1ccccc1F)c1cc(F)c(F)cc1Cl | inactive
CCOC(=O)c1c(C)nc(-c2ccccc2)nc1NC(=O)CC | inactive
c1cnc2c(OCc3nc4ccccc4[nH]3)cccc2c1 | inactive
O=C(COc1ccccc1Cl)Nc1ccc(Cl)cn1 | inactive
Cc1ccsc1/C=C1\CCc2ccccc2C1=O | inactive
Cc1ccc(/C=N/NC(=O)c2cccs2)s1 | inactive
COc1ccc(/C=N/Nc2nncc3ccccc23)cc1 | inactive
C/C(=N/NC(=O)c1ccc2c(c1)OCO2)c1ccc(NC(=O)C(F)(F)F)cc1 | inactive
COc1ccc(/C(O)=C2/C(=O)C(=O)N(CCN3CCOCC3)C2c2ccccn2)cc1 (stereo not given) | inactive
CN(C)CCCn1c(SCC(=O)Nc2nccs2)nnc1-c1ccncc1 | inactive
COc1cccc(Oc2ccc(N)cn2)c1 | inactive
CCc1nnc(NC(=O)/C=C/c2ccco2)s1 | inactive
COc1ccc(C(=O)N=c2nc3ccccn3s2)cc1 | inactive
CC(C)(C)NC(=O)C(c1ccc(Cl)cc1)N(CCO)C(=O)c1snc(C(N)=O)c1N (stereo not given) | inactive
